Data reported in PubChem BioAssay AID1508625 (Wald Lab, School of Medicine, Case Western Reserve …, 2021).

Experiment: small molecules boosting NK-mediated OVCAR3 lysis – imaging, primary NK cells, calcein-AM imaging, primary screen (AID 1508625);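 note: compound given to NK cells 16 h before adding targets at 1.5 to 1 ratio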;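 for z-score: more negative robust z means stronger NK killing of tumor cells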
Settings: OVCAR3 lysis by primary NK cells, at 5 µM; z-score: measured here: robust Z-score, single-point normalisation

Structure (SMILES) | corrected activity, negative = more killing | z-score
O=S1(=O)CC2(N3CCOCC3)CCCCC21 (stereo unspecified) | -5.53% | -1.76
O=[N+]([O-])c1ccccc1CNCCc1cccc(F)c1 | -3.35% | -1.06
CCCCCn1c(=O)c(C(=O)Nc2cccc(OC)c2)c(O)c2ccccc21 | -0.341% | -0.108
CCOC(=O)CN1C(=O)NC2(CCN(C)CC2)C1=O | -3.8% | -1.02
O=c1cccc2n1C[C@H]1C[C@@H]2CN(Cc2ccccc2F)C1 | -2.76% | -1.43
O=c1c2ccccc2nc(-c2ccco2)n1-c1ccc(Cl)cc1 | -0.835% | -0.329
CCN(CC)CCCn1c(=S)[nH]c2cc(Cl)ccc2c1=O | -4.51% | -1.2
COc1cccc(CCNCc2ccc(C)cc2C)c1 | -4.05% | -1.29
Cc1ccc(OCC(=O)N2CCN(C3CCCCC3)CC2)cc1 | -3.64% | -1.62
CC(Cc1ccccc1F)NC1CCCc2c1[nH]c1ccc([N+](=O)[O-])cc21 (stereo unspecified) | -1.36% | -0.594
CC12CN3CN(C1)CC(C)(C3)C2=NN | -6.15% | -2.42
CCC(C)N1CCN(Cc2cccc(Cl)c2)CC1 (stereo unspecified) | -0.307% | -0.137
CCOc1cccc(C(O)CNC)c1 (stereo unspecified) | 0.0567% | 0.0176
O=[N+]([O-])c1ccc(NCCc2ccccc2)c2ncccc12 | 1.61% | 0.498
CCCC12CN3CCN(CC(C3)C1O)C2 (stereo unspecified) | 0.145% | 0.0449
Cc1cnc2cccc[n+]2c1C | 0.645% | 0.254
C=CCON=C(CCC)C1C(=O)CC(C)(C)C(C(=O)OC)C1=O (stereo unspecified) | -4.48% | -1.77
CCOP(=S)(OCC)SCC(=O)c1c(O)cc(C)oc1=O | -2.68% | -1.01
